{"source": "PubChem BioAssay (NCATS)", "note": "Results filed as inconclusive are left out."}
{"test": "qHTS for identification of novel therapeutic agents for treatment of microphthalmiaassociated transcription factor (MiT) renal cell carcinoma (RCC) (AID 1963991)", "settings": "TFE3-RCC viability, CellTiter-Glo, 48 h; measured here: UOK145 Z-AUC; stronger effect = lower value", "method_in_brief": "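Three TFE3-fusion RCC lines (UOK109, UOK124, UOK145), 500 cells/well in complete medium, were treated with MIPE 4.0 compounds for 48 hours at 37 C. Viability was by CellTiter-Glo luminescence, normalized to DMSO (100%) and empty wells (0%); curves fitted over 11 concentrations.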"}
{"compound": "CC[C@H]1OC(=O)[C@H](C)[C@@H](O[C@H]2C[C@@](C)(OC)[C@@H](O)[C@H](C)O2)[C@H](C)[C@@H](O[C@@H]2O[C@H](C)C[C@H](N(C)C)[C@H]2O)[C@](C)(O)C[C@H](C)C(=NOCOCCOC)[C@H](C)[C@@H](O)[C@]1(C)O", "z-score": 0.696}
{"compound": "C[C@]12CCC3=C4CCC(=O)C=C4CC[C@@H]3[C@H]1CC[C@@]2(O)CC#N", "z-score": -0.023}
{"compound": "C[C@@H](O)[C@H]1C(=O)N2C(C(=O)OCOC(=O)C(C)(C)C)=C(SC3CN(C4=NCCS4)C3)[C@H](C)[C@H]12", "z-score": 0.788}
{"compound": "COc1ccc(C=CC(=O)Nc2ccccc2C(=O)O)cc1OC", "z-score": -0.0429}
{"compound": "C[C@@H]1O[C@@H](O[C@H]2CC[C@@]3(C)[C@H](CC[C@@H]4[C@H]3C[C@@H](O)[C@]3(C)[C@@H](C5=CC(=O)OC5)CC[C@]43O)C2)C[C@H](O)[C@@H]1O[C@H]1C[C@H](O)[C@H](O[C@H]2C[C@H](O)[C@@H](O)[C@@H](C)O2)[C@H](C)O1", "note": "(stereo in doubt)", "z-score": -0.987}
{"compound": "CO[C@H]1/C=C\\O[C@@]2(C)Oc3c(C)c(O)c4c(O)c(c(C=NN5CCN(C6CCCC6)CC5)c(O)c4c3C2=O)NC(=O)C(C)=CC=C[C@H](C)[C@H](O)[C@@H](C)[C@@H](O)[C@@H](C)[C@H](OC(C)=O)[C@H]1C", "z-score": -2.93}
{"compound": "CN(C)c1nc(Cc2ccc(NC(=O)c3ccc(C(F)(F)F)cc3)cc2)nc(N(C)C)c1CC(=O)O", "z-score": 0.741}
{"compound": "CC1(C)[C@H]2CC[C@]3(C)[C@@H](C(=O)C=C4[C@@H]5C[C@@](C)(C(=O)O)CC[C@]5(C)CC[C@]43C)[C@@]2(C)CC[C@@H]1O", "z-score": 0.985}
